Only some compounds are listed: those with a hit (about 3.2% of all), similar ones and a draw of the others.
MsrA act – activators of bovine methionine sulfoxide reductase A; activation, % at 10.6 µM; AID 602163; purified bovine MsrA, absorbance read-out; hit rate 0.3% among 360,000; in the data active = activation above about 7.5%;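 also: 0% = vehicle and 100% = reference activator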
PG9 Ab binder – PG9 antibody binding by small molecule; TR-FRET gp120-PG9 antibody binding; inhibition, % at 6.7 µM; hit rate 0.43% among 360,000; in the data active = inhibition above about 8.5%
sPLA2-III inh – Blocks human group III sPLA2 activity; hit rate 0.56% among 370,000; QFRET BODIPY PC-A2 liposome hydrolysis, fluorescence; inhibition, % at 12.2 µM;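 active = inhibition above mean plus 3 SD of compounds lying within the high and low control bounds, cut at about 19% in these data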;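 also: 0% = median of test compound wells and 100% = no enzyme DMSO wells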
Target sequence (Q9NZ20 whole entry, looked up): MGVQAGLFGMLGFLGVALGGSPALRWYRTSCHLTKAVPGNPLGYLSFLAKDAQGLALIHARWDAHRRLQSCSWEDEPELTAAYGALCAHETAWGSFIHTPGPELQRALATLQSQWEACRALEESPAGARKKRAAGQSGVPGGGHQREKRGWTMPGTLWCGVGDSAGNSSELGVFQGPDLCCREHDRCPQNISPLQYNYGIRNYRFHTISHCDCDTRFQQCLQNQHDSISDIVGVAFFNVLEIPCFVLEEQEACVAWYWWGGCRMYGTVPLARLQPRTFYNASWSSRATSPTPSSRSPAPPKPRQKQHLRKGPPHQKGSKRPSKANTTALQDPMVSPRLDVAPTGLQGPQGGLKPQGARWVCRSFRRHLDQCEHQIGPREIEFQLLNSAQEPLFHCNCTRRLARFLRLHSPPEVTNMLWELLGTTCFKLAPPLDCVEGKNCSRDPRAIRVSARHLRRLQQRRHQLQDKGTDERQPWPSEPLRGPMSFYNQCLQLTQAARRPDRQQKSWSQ
rCAG RNA binder – r(CAG) repeat RNA binding. TO-PRO-1 dye displacement fluorescence. inhibition, % at 3 µM. hit rate 1.3% among 370,000. AID 651821;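 active = inhibition above the plate cutoff, the mean of all test compounds on that plate plus 3 SD, cut at about 35% in these data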;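 also: 0% = DMSO alone and 100% = 100 µM mitoxantrone as full dye displacement; higher means more dye released from RNA so lower well fluorescence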
MsrA inh – bovine MsrA inhibition | inhibition, % at 15.5 µM | hit rate 0.75% among 360,000 | AID 651718 | purified bovine MsrA, absorbance read-out;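 also: 0% = vehicle wells with enzyme and 100% = reference inhibitor wells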
MsrA inh confirm – confirmation of bovine MsrA inhibitors | shares compounds with MsrA inh | purified bovine MsrA, absorbance read-out | inhibition, % at 15.5 µM | hit rate 41% among 2,300;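 also: coupled to thioredoxin reductase with NADPH and selenocystamine and DMSO as substrate; 0% = vehicle only and 100% = full effect of reference inhibitor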
* hit, by the source's call. Rule as the data show it, unless noted: active = inhibition above about 4.5%; inactive = the rest.

O=C(N/N=C/c1ccc([N+](=O)[O-])o1)c1cc(-c2ccncc2)nc2ccccc12 was read as MsrA act -10, PG9 Ab binder -5, sPLA2-III inh -3, rCAG RNA binder 19, MsrA inh 6.1* and MsrA inh confirm 2.
O=Cc1cn(-c2ccccc2)nc1-c1ccncc1 was read as MsrA act -1, PG9 Ab binder 1, sPLA2-III inh 7, rCAG RNA binder 0, MsrA inh 6.0* and MsrA inh confirm 2.
`Cc1ccc(/C=N\NC(=O)c2ccc3c(c2)OCO3)o1` gave MsrA act -8, PG9 Ab binder -1, sPLA2-III inh 5, rCAG RNA binder 1, MsrA inh 4.9* and MsrA inh confirm 5.4*.
`CC(=O)N1CCc2c1cccc2S(=O)(=O)NC(CC(C)C)C(=O)Nc1ccccc1C` (centres undefined) gave sPLA2-III inh 0 and rCAG RNA binder 3.
`COc1cc(/C=N/Nc2nc3ccccc3[nH]2)ccc1O` gave MsrA act -4, PG9 Ab binder -16, sPLA2-III inh -2, rCAG RNA binder 2, MsrA inh 4.9* and MsrA inh confirm 3.
O=C1N=C(N2C=CC(=C3C=CNC=C3)C=C2)/C(=C/N=NC(=O)c2ccccc2)S1 was read as MsrA act -5, PG9 Ab binder -38, sPLA2-III inh 17, rCAG RNA binder 0, MsrA inh 11* and MsrA inh confirm 11*.
O=C1N(CCCO)CCC12CCCCC2 was read as sPLA2-III inh 9 and rCAG RNA binder 1.
For COc1cc(/C=N/NC(=O)C(N)=O)cc(OC)c1O the results were MsrA act -9, PG9 Ab binder -3, sPLA2-III inh 5, rCAG RNA binder -1, MsrA inh 4.8* and MsrA inh confirm 4.
Screening O=C(NN=C/C=C/c1ccco1)c1cc(-c2ccc(Cl)cc2)n[nH]1 returned sPLA2-III inh 14 and rCAG RNA binder 26.
For COc1ccc(-c2noc(C3CCCN(C(=O)N[C@@H]4C[C@H]4c4ccccc4)C3)n2)cc1 (some centres undefined) the results were sPLA2-III inh -6 and rCAG RNA binder 1.
Screening O=C1CCC(=O)N1c1nc2nc(-c3ccccc3)cc(-c3ccccc3)n2n1 returned MsrA act -8, PG9 Ab binder -2, sPLA2-III inh 8, rCAG RNA binder 7, MsrA inh 4.7* and MsrA inh confirm 2.
`CCN(CC)S(=O)(=O)c1ccc(N/N=C(\C)c2ccncc2)c([N+](=O)[O-])c1` gave MsrA act -3, PG9 Ab binder -1, sPLA2-III inh 3, rCAG RNA binder 1 and MsrA inh -1.
`Cc1ccc(S(=O)(=O)N2CCCC(C(=O)Nc3c(C)n(C)n(-c4ccccc4)c3=O)C2)cc1` (centres undefined) gave sPLA2-III inh 2 and rCAG RNA binder -1.
Screening Cc1c(NC(=S)N/N=C/c2ccc(N(C)C)cc2)c(=O)n(-c2ccccc2)n1C returned MsrA act -6, PG9 Ab binder -12, sPLA2-III inh 1, rCAG RNA binder 2, MsrA inh 5.0* and MsrA inh confirm 4.6*.
Screening S=c1[nH]nc(-c2n[nH]c3c2CCC3)n1N=Cc1c[nH]c2ccccc12 returned sPLA2-III inh 1 and rCAG RNA binder 13.
Screening COc1cc(/C=C/C2=NNC(=O)CC2)cc(OC)c1OC returned MsrA act -5, PG9 Ab binder -4, sPLA2-III inh 11, rCAG RNA binder 2, MsrA inh 8.2* and MsrA inh confirm 3.
O=C(NCCC1=CCCCC1)C1CCN(S(=O)(=O)c2ccccc2[N+](=O)[O-])CC1 was read as sPLA2-III inh -4 and rCAG RNA binder 3.
CCCCCOc1ccc(/C=N/NC(=O)CSc2nnc(-c3ccc(OC)cc3)n2-c2ccc(C)cc2)cc1 was read as sPLA2-III inh -4 and rCAG RNA binder 8.
COCc1cc(C)nc(N/N=C/c2ccc(-c3cc(C(=O)O)ccc3Cl)o2)c1C#N was read as PG9 Ab binder -2, sPLA2-III inh 1, rCAG RNA binder 7, MsrA inh 5.3* and MsrA inh confirm 1.
Screening COc1cc(C(=O)NCC(=O)N/N=C/c2ccc(-c3cccc([N+](=O)[O-])c3)o2)cc(OC)c1OC returned MsrA act -2, PG9 Ab binder 0, sPLA2-III inh 1, rCAG RNA binder 12, MsrA inh 5.3* and MsrA inh confirm 3.
`O=[N+]([O-])c1cc([N+](=O)[O-])c2n[nH]c(-c3ccccc3)c2c1` gave MsrA act -2, PG9 Ab binder -1, sPLA2-III inh 4, rCAG RNA binder -1, MsrA inh 5.2* and MsrA inh confirm 5.
Nc1ccc2nc(-c3cc(Cl)c(N)c(Cl)c3)[nH]c2c1 was read as MsrA act -11, PG9 Ab binder -20, sPLA2-III inh 5, rCAG RNA binder 5, MsrA inh 4.8* and MsrA inh confirm 5.6*.
CCOc1ccc(-n2c(SCC(=O)c3ccc4ccccc4c3)nnc2-c2ccc(OC)cc2)cc1 was read as sPLA2-III inh 7 and rCAG RNA binder 11.
Screening Cc1onc(-c2ccccc2)c1-c1n[nH]c(=S)n1-c1ccc(C(=O)O)cc1 returned MsrA act 4, PG9 Ab binder 0, sPLA2-III inh 4, rCAG RNA binder 3 and MsrA inh 0.
CC(C)(C)c1ccc2c(c1)OC(C(=O)N/N=C/c1ccc[nH]1)CO2 (centres undefined) was read as sPLA2-III inh -1.
Screening COc1ccc(C(=O)NC2CCSc3ccccc32)cc1 (centres undefined) returned MsrA act -6, PG9 Ab binder -2, sPLA2-III inh 2, rCAG RNA binder 0 and MsrA inh -1.
Screening CC(=O)c1sc(-c2ccc(F)cc2)cc1NS(=O)(=O)c1ccc(C)cc1 returned MsrA act -4, PG9 Ab binder 1, sPLA2-III inh 1, rCAG RNA binder 1 and MsrA inh 1.
`O=C(CSc1nnnn1-c1cccc2ccccc12)N1CCOCC1` gave MsrA act 1, PG9 Ab binder -3, sPLA2-III inh -1, rCAG RNA binder 0 and MsrA inh 1.
Screening COc1ccc(C2C3=C(CCCC3=O)NC3=C2C(=O)c2ccccc23)cc1 (centres undefined) returned MsrA act -2, PG9 Ab binder -8, sPLA2-III inh 1, rCAG RNA binder 11 and MsrA inh -1.
For Cc1nc2ccc(S(=O)(=O)NCC(=O)NCc3ccccc3Cl)cc2s1 the results were sPLA2-III inh -7 and rCAG RNA binder 2.
Screening Cc1ccc2cc(C#N)c(N3CCCN(S(=O)(=O)c4ccc(F)cc4)CC3)nc2c1 returned MsrA act -2, PG9 Ab binder -1, sPLA2-III inh -12, rCAG RNA binder 3 and MsrA inh 0.
For CCOc1cccc(C(=O)NNC(=O)C2C3C=CC(C3)C2C(=O)O)c1 (centres undefined) the results were MsrA act -6, PG9 Ab binder -2, sPLA2-III inh 3, rCAG RNA binder -1 and MsrA inh -1.
Screening O=C1N2Cc3ccccc3C2CS(=O)(=O)N1Cc1ccccc1 (centres undefined) returned sPLA2-III inh 2 and rCAG RNA binder 4.
Screening O=C1N2CCc3ccccc3C2CS(=O)(=O)N1CCc1ccccc1 (centres undefined) returned sPLA2-III inh 1 and rCAG RNA binder -1.
